PubChem BioAssay (Tox21)
“And” between values parts separate entries of the source, which are not always exact repeats. Equal entries are not always repeated. Results filed as inconclusive are left out. Where a structure was tested more than once in an assay, its records may differ in their call. The source made the active and inactive calls. Unless noted, calls come from the whole dose curve; as a rule, active = well fitted curve in the direction sought with a large enough effect in the repeat runs; inconclusive = weak or mixed curves; inactive = no such curve, though single readings can be large; an effect the other way counts as inactive or inconclusive.

Columns and labels:
[1] = qHTS assay to identify small molecule agonists of the hypoxia (HIF-1) signaling pathway - cell viability counter screen (AID 1224844; calls by dose curve; note: nearly all actives have a fitted effect of over 50% in size)
Procedure, shortened: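 Cytotoxicity measured by CellTiter-Glo ATP luminescence in the wells also read for beta-lactamase signal. Cells were HRE-bla ME-180 (2,000/well, 0.5% dialyzed FBS), exposed to compounds for 17 h at 37C.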

[2] = qHTS assay to identify small molecule agonists of H2AX (AID 1224845; active = well fitted activation curve with a large enough effect in the signal ratio in the repeat runs, not every such curve was filed as active; the % refers to the signal ratio)
Procedure, shortened: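 Phospho-H2AX Ser139 measured by HTRF (ex 320 nm; em 665 and 620 nm) after 24 hr antibody incubation. Compounds, 15 concentrations, 0.76% DMSO, were applied to CHO-K1 cells for 3hr at 37C before lysis.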

[3] = qHTS assay to identify small molecule agonists of the hypoxia (HIF-1) signaling pathway (AID 1224846; active = well fitted activation curve with a large enough effect in the signal ratio in the repeat runs, not every such curve was filed as active; the % refers to the signal ratio)
Procedure, shortened: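 Compounds added to ME-180 cells carrying hypoxia-response-element beta-lactamase reporter (0.5% dialyzed FBS, 5 h preplating), 17 h at 37C; agonist activity detected by CCF4-AM B/G FRET read-out.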

[4] = qHTS assay to identify small molecule agonists of H2AX - cell viability counter screen (AID 1224847; calls by dose curve; note: nearly all actives have a fitted effect of over 30% in size; note: potency is the fitted concentration of half-maximal effect)
Procedure, shortened: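 Read-out: CellTiter-Glo luminescence, 30 min RT. Cells: wild-type CHO-K1, 1000/well, 10% FBS, plated overnight at 37C. Treatment: 15 concentrations, 3 hr, 37C, 0.76% DMSO.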

[5] = qHTS RealTime-Glo MT Cell Viability Assay in HepG2 cells - 24 hour (AID 1224867); note: nearly all actives have a fitted effect of over 50% in size; note: potency is the fitted concentration of half-maximal effect
Procedure, shortened: (§1)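 Cell number in HepG2 cultures estimated from NanoLuc luminescence generated by metabolic reduction of a prosubstrate by living cells. The homogeneous, nonlytic format allowed repeated reads at 0, 8, 16, 24, 32 and 40 h of compound exposure.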

[6] = qHTS RealTime-Glo MT Cell Viability Assay in HEK293 cells - 32 hour (AID 1224868); note: nearly all actives have a fitted effect of over 50% in size; note: potency is the fitted concentration of half-maximal effect
Procedure, shortened: (§2)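 Homogeneous bioluminescent viability format in HEK293 cells (600 cells/well). Following 5 h at 37 C/5% CO2, 23 nL compound was pintooled; the signal was measured repeatedly during 40 h incubation.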

[7] = A CellTox Green Cytotoxicity Assay to monitor cytotoxicity in HEK293 cells - 0 hour (AID 1224869); note: nearly all actives have a fitted effect of over 50% in size
Procedure, shortened: (§3)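 Fluorescence from a DNA-binding dye excluded by viable cells was measured repeatedly in the same HEK293 wells (600 cells/well) during continuous compound exposure at 37 C. Each assay gives one read point: 0, 8, 16, 24, 32 or 40 h.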

[8] = qHTS RealTime-Glo MT Cell Viability Assay in HepG2 cells - 40 hour (AID 1224870); note: nearly all actives have a fitted effect of over 50% in size; note: potency is the fitted concentration of half-maximal effect
Procedure, shortened: (§4)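 Real-time viability: cells seeded at 600 per well together with NanoLuc and cell-permeant prosubstrate, compounds added after 5 h incubation. Luminescence tracked at 0, 8, 16, 24, 32 and 40 h of exposure.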

[9] = qHTS RealTime-Glo MT Cell Viability Assay in HEK293 cells - 16 hour (AID 1224872)
Procedure, shortened: as §2

[10] = qHTS RealTime-Glo MT Cell Viability Assay in HepG2 cells - 8 hour (AID 1224873); note: nearly all actives have a fitted effect of over 55% in size
Procedure, shortened: as §4

[11] = qHTS RealTime-Glo MT Cell Viability Assay in HEK293 cells - 40 hour (AID 1224874); conditions: RealTime-Glo luminescence; max response: stronger effect = lower value; note: nearly all actives have a fitted effect of over 50% in size
Procedure, shortened: (§5)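 Luminescence, which tracks viable cell number through reduction of the prosubstrate to a NanoLuc substrate, was read over continuous 37 C culture. Cells (600/well) were premixed with reagent and rested 5 h before 23 nL of compound in DMSO was pinned.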

[12] = A CellTox Green Cytotoxicity Assay to monitor cytotoxicity in HEK293 cells - 24 hour (AID 1224875); note: series mostly up to about 77 µM; nearly all actives have a fitted effect of over 45% in size
Procedure, shortened: as §3

[13] = A CellTox Green Cytotoxicity Assay to monitor cytotoxicity in HepG2 cells - 16 hour (AID 1224876); note: nearly all actives have a fitted effect of over 45% in size; note: potency is the fitted concentration of half-maximal effect
Procedure, shortened: (§6)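 Real-time cytotoxicity: fluorescence of a cell-impermeant cyanine dye binding DNA of dead HepG2 cells, measured repeatedly (0–40 h) during compound exposure at 37 C. Cells seeded 600/well with reagent, dosed after 5 h.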

[14] = qHTS RealTime-Glo MT Cell Viability Assay in HepG2 cells - 32 hour (AID 1224877); note: nearly all actives have a fitted effect of over 55% in size; note: potency is the fitted concentration of half-maximal effect
Procedure, shortened: as §1

[15] = A CellTox Green Cytotoxicity Assay to monitor cytotoxicity in HepG2 cells - 24 hour (AID 1224878); note: nearly all actives have a fitted effect of over 45% in size; note: potency is the fitted concentration of half-maximal effect
Procedure, shortened: as §6

[16] = A CellTox Green Cytotoxicity Assay to monitor cytotoxicity in HepG2 cells - 40 hour (AID 1224879); note: nearly all actives have a fitted effect of over 40% in size; note: potency is the fitted concentration of half-maximal effect
Procedure, shortened: as §6

[17] = qHTS RealTime-Glo MT Cell Viability Assay in HEK293 cells - 0 hour (AID 1224880); note: top concentration of the series differs between compounds; nearly all actives have a fitted effect of over 45% in size
Procedure, shortened: as §5

[18] = A CellTox Green Cytotoxicity Assay to monitor cytotoxicity in HEK293 cells - 40 hour (AID 1224871); note: nearly all actives have a fitted effect of over 45% in size; note: potency is the fitted concentration of half-maximal effect
Procedure, shortened: as §3

[19] = qHTS assay to identify small molecule antagonists of the estrogen related receptor (ERR) signaling pathway from Tox21 library (AID 1224848); note: nearly all actives have a fitted effect of over 50% in size
Procedure, shortened: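 ERR cell line, 2,000 cells/well. 6 h settle, then compound (DMSO) added; 18 h at 37 C; ONE-Glo luminescence after 30 min RT.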
% is set by controls: 0 for no effect and ±100 for the full control effect.

COP(=O)(NC(C)=O)SC (stereo not drawn)
inactive: Potency [1] | Potency [2] | outcome [3] | Potency [4] | Potency [5] | Potency [6] | Potency [7] | Potency [8] | Potency [9] | Potency [10] | max response [11] 1.36% and 10.1% | Potency [12] | Potency [13] | Potency [14] | Potency [15] | Potency [16] | Potency [17]

COc1ccc(CO)cc1
inactive: Potency [1] | Potency [2] | outcome [3] | Potency [5] | Potency [6] | Potency [7] | Potency [8] | Potency [18] | Potency [9] | Potency [10] | max response [11] 11.4% and -15.8% | Potency [12] | Potency [13] | Potency [14] | Potency [15] | Potency [16] | Potency [17]

CC(C)=CC1C(C(=O)OCc2cccc(Oc3ccccc3)c2)C1(C)C (stereo not drawn)
inactive: Potency [1] | Potency [2] | outcome [3] | Potency [19] | Potency [5] | Potency [6] | Potency [7] | Potency [8] | Potency [18] | Potency [9] | Potency [10] | Potency [12] | Potency [13] | Potency [14] | Potency [15] | Potency [16] | Potency [17]

CCOP(=O)(O)OCC (tested in a mixture with another compound)
inactive: Potency [1] | Potency [2] | outcome [3] | Potency [7] | Potency [10] | Potency [17]
inactive and 24.3 µM (active): Potency [18]
inactive and 34.4 µM (active): Potency [16]
inactive and 43.3 µM (active): Potency [8] | Potency [13] | Potency [15]
inactive and 28.2 µM (active): Potency [4]
inactive and 4.33 µM (active): Potency [6]
inactive and 48.6 µM (active): Potency [5] | Potency [14]

Cl
inactive: Potency [1] | Potency [2] | outcome [3] | Potency [5] | Potency [6] | Potency [7] | Potency [8] | Potency [18] | Potency [10] | max response [11] 0.872% and 8.14% | Potency [12] | Potency [13] | Potency [14] | Potency [15] | Potency [16] | Potency [17]

COC(=O)Nc1nc2ccccc2[nH]1
inactive: Potency [1] | Potency [2] | outcome [3] | Potency [4] | Potency [5] | Potency [7] | Potency [8] | Potency [18] | Potency [10] | Potency [12] | Potency [13] | Potency [14] | Potency [15] | Potency [17]
active: Potency [16] 5.49 µM and 11 µM

Clc1ccccc1-c1nnc(-c2ccccc2Cl)nn1
inactive: Potency [1] | Potency [2] | outcome [3] | Potency [5] | Potency [6] | Potency [7] | Potency [8] | Potency [18] | Potency [9] | Potency [10] | Potency [12] | Potency [13] | Potency [14] | Potency [15] | Potency [16] | Potency [17]
